Experimental data from the antibiotic and cytotoxicity screens of Wong et al. (2023).
The campaign covered roughly 39,000 compounds. About 3,300 (8.5%) were called active. Many of the other results were omitted from the sample, so actives are more common in it than they were.

System: HepG2
Test: cytotoxicity call (relative viability < 0.9)
Conditions: 10 µM

Q: How did the cytotoxicity call turn out when `CCS(=O)(=O)Nc1ccc2c(c1)C(=O)N(C)C[C@H](OC)[C@@H](C)CN(C(=O)c1ccc3c(c1)OCO3)[C@@H](C)CO2` was run?
A: Its cytotoxicity call is “inactive”.

Q: `C[C@@H]1CN([C@H](C)CO)S(=O)(=O)c2ccc(C#Cc3ccc(F)cc3)cc2O[C@@H]1CN(C)C(=O)CN(C)C` was tested. Which cytotoxicity call did it give?
A: The cytotoxicity call was “inactive”.

Q: For `NS(=O)(=O)c1ccc(F)c([N+](=O)[O-])c1`, which cytotoxicity call is on record?
A: The cytotoxicity call was “inactive”.

Q: With `C[C@@H]1CN([C@@H](C)CO)C(=O)c2cc(NC(=O)Nc3ccc4c(c3)OCO4)ccc2O[C@@H]1CN(C)S(C)(=O)=O` as the compound, how does the cytotoxicity call read?
A: Its cytotoxicity call is “inactive”.

Q: With `Cc1noc(C)c1S(=O)(=O)Nc1ccc2c(c1)C(=O)N([C@@H](C)CO)C[C@@H](C)[C@H](CN(C)Cc1ccc(C(F)(F)F)cc1)OCCCC[C@@H](C)O2` as the compound, how does the cytotoxicity call read?
A: Its cytotoxicity call is “inactive”.

Q: With `C[C@@H]1CN([C@@H](C)CO)C(=O)Cc2cc(NC(=O)Nc3ccccc3)ccc2O[C@H]1CN(C)S(=O)(=O)c1cn(C)cn1` as the compound, how does the cytotoxicity call read?
A: Its cytotoxicity call is “inactive”.

Q: For `O=C(O)c1cccnc1`, which cytotoxicity call is on record?
A: The cytotoxicity call was “inactive”.

Q: With `Cc1ccc(C(=O)c2ccc(Oc3ccccc3)cc2)cc1` as the compound, how does the cytotoxicity call read?
A: Its cytotoxicity call is “inactive”.

Q: Which cytotoxicity call does the source give for `COc1ccc(NC(=O)Nc2ccc3c(c2)CC(=O)N([C@H](C)CO)C[C@@H](C)[C@@H](CN(C)Cc2ccc(-c4ccccc4)cc2)O3)cc1` here?
A: The cytotoxicity call was “active”.

Q: `C[C@@H]1CN([C@@H](C)CO)C(=O)Cc2cc(NC(=O)Nc3ccccc3)ccc2O[C@@H]1CN(C)Cc1ccc(Oc2ccccc2)cc1` was tested. Which cytotoxicity call did it give?
A: The cytotoxicity call was “active”.

Q: How did the cytotoxicity call turn out when `CC(=O)Oc1cc2c(c(C)c1OC(C)=O)CC=C1[C@@]2(C)CC[C@@]2(C)[C@H]3C[C@](C)(C(=O)O)CC[C@]3(C)CC[C@]12C` was run?
A: The cytotoxicity call was “active”.

Q: For `NS(=O)(=O)c1ccc(Cl)cc1[N+](=O)[O-]`, which cytotoxicity call is on record?
A: The cytotoxicity call was “inactive”.

Q: How did the cytotoxicity call turn out when `C[C@H]1CN([C@@H](C)CO)C(=O)Cc2cc(NC(=O)Cc3ccccc3)ccc2O[C@H]1CN(C)S(C)(=O)=O` was run?
A: Its cytotoxicity call is “inactive”.

Q: Which cytotoxicity call does the source give for `C[C@H]1CN([C@@H](C)CO)C(=O)c2cc(NC(=O)Nc3cccc4ccccc34)ccc2O[C@H]1CN(C)Cc1ccc(C(F)(F)F)cc1` here?
A: The cytotoxicity call was “inactive”.

Q: How did the cytotoxicity call turn out when `C[C@@H]1CN([C@@H](C)CO)C(=O)c2cc(NS(=O)(=O)c3ccccc3)ccc2O[C@H]1CN(C)Cc1ccc(Oc2ccccc2)cc1` was run?
A: The cytotoxicity call was “inactive”.

Q: With `C[C@@H]1CN([C@H](C)CO)C(=O)Cc2cc(NC(=O)Nc3ccc(C(F)(F)F)cc3)ccc2O[C@@H]1CN(C)Cc1ccc2c(c1)OCO2` as the compound, how does the cytotoxicity call read?
A: The cytotoxicity call was “active”.

Q: Which cytotoxicity call does the source give for `C[C@H](CO)N1C[C@H](C)[C@H](CN(C)Cc2ccc(Cl)c(Cl)c2)Oc2ccc(NS(=O)(=O)c3ccccc3)cc2CC1=O` here?
A: Its cytotoxicity call is “inactive”.

Q: How did the cytotoxicity call turn out when `C[C@@H]1CN([C@H](C)CO)C(=O)c2cc(NC(=O)Cc3cn(C)c4ccccc34)ccc2O[C@H]1CN(C)Cc1ccc(-c2ccccc2)cc1` was run?
A: Its cytotoxicity call is “inactive”.

Q: With `CN(C)CCC=C1c2ccccc2COc2ccc(CC(=O)O)cc21.Cl` as the compound, how does the cytotoxicity call read?
A: Its cytotoxicity call is “inactive”.

Q: With `COc1ccc(S(=O)(=O)Nc2ccc3c(c2)C(=O)N([C@H](C)CO)C[C@@H](C)[C@H](CN(C)C(=O)Nc2ccc(C(F)(F)F)cc2)OCCCC[C@H](C)O3)cc1` as the compound, how does the cytotoxicity call read?
A: Its cytotoxicity call is “inactive”.

Q: How did the cytotoxicity call turn out when `O=C1N(Cc2ccccc2)Cc2ccccc2[C@H]2OC(c3ccc(OCCCO)cc3)=N[C@@]12Cc1ccccc1` was run?
A: The cytotoxicity call was “inactive”.

Q: With `CN1CCC(=C2c3ccccc3CC(=O)c3sccc32)CC1.O=C(O)C=CC(=O)O` as the compound, how does the cytotoxicity call read?
A: The cytotoxicity call was “inactive”.

Q: With `C[C@@H]1CCCCO[C@H](CN(C)C(=O)Nc2ccc(C(F)(F)F)cc2)[C@@H](C)CN([C@H](C)CO)C(=O)c2cc(N(C)C)ccc2O1` as the compound, how does the cytotoxicity call read?
A: The cytotoxicity call was “inactive”.

Q: Which cytotoxicity call does the source give for `C[C@@H]1CCCCO[C@@H](CN(C)C(=O)Cc2ccccc2)[C@@H](C)CN([C@H](C)CO)C(=O)c2cc(NC(=O)NC3CCCCC3)ccc2O1` here?
A: Its cytotoxicity call is “inactive”.

Q: `C=CCC[C@H](Cc1ccc(F)cc1)C(=O)OC[C@@H](NC(=O)[C@H](CC=C)CC(=O)N(CCO)Cc1ccccc1)c1ccccc1` was tested. Which cytotoxicity call did it give?
A: The cytotoxicity call was “inactive”.

Q: How did the cytotoxicity call turn out when `COCC(=O)N1C[C@H](C)[C@@H](OC)CN(C)C(=O)c2cc(NC(=O)c3ccc(F)cc3)ccc2OC[C@@H]1C` was run?
A: The cytotoxicity call was “inactive”.

Q: For `C[C@@H]1CN([C@H](C)CO)C(=O)c2cc(NC(=O)CCN3CCOCC3)ccc2O[C@@H]1CN(C)C(=O)Nc1ccc(F)cc1`, which cytotoxicity call is on record?
A: Its cytotoxicity call is “inactive”.

Q: For `Cc1nc(-c2ccc(Cl)cc2)c(-c2ccccc2)s1`, which cytotoxicity call is on record?
A: The cytotoxicity call was “active”.

Q: For `C[C@@H]1CN([C@@H](C)CO)C(=O)c2cccc(NC(=O)c3ccncc3)c2O[C@@H]1CN(C)S(=O)(=O)c1ccccc1`, which cytotoxicity call is on record?
A: Its cytotoxicity call is “active”.

Q: With `COc1ccc(S(=O)(=O)Nc2ccc3c(c2)C(=O)N([C@H](C)CO)C[C@@H](C)[C@H](CN(C)C(=O)Nc2cccc4ccccc24)O3)cc1` as the compound, how does the cytotoxicity call read?
A: The cytotoxicity call was “inactive”.

Q: How did the cytotoxicity call turn out when `COc1ccc(NC(=O)Nc2ccc3c(c2)C(=O)N([C@H](C)CO)C[C@@H](C)[C@@H](CN(C)Cc2ccc(Cl)c(Cl)c2)O3)cc1` was run?
A: The cytotoxicity call was “inactive”.

Q: With `C[C@@H]1CN([C@H](C)CO)C(=O)Cc2cc(NS(=O)(=O)c3ccc(F)cc3)ccc2O[C@@H]1CN(C)S(=O)(=O)c1cn(C)cn1` as the compound, how does the cytotoxicity call read?
A: Its cytotoxicity call is “inactive”.

Q: `C[C@@H]1CN([C@@H](C)CO)S(=O)(=O)c2ccc(-c3ccncc3)cc2O[C@@H]1CN(C)S(=O)(=O)c1ccccc1F` was tested. Which cytotoxicity call did it give?
A: Its cytotoxicity call is “inactive”.

Q: With `C[C@H](CO)N1C[C@H](C)[C@H](CN(C)Cc2ccc(Oc3ccccc3)cc2)Oc2c(NS(=O)(=O)c3ccc(F)cc3)cccc2C1=O` as the compound, how does the cytotoxicity call read?
A: The cytotoxicity call was “inactive”.

Q: For `CCCNC(=O)c1cc2c(c(-c3cccc(-c4cc5ccccc5o4)c3)n1)[C@H](CCO)N(C(=O)NC(C)C)C2`, which cytotoxicity call is on record?
A: Its cytotoxicity call is “inactive”.

Q: `C[C@H](CO)N1C[C@H](C)[C@H](CN(C)Cc2ccc(Oc3ccccc3)cc2)Oc2ccc(NS(=O)(=O)c3ccccc3)cc2C1=O` was tested. Which cytotoxicity call did it give?
A: The cytotoxicity call was “inactive”.

Q: Which cytotoxicity call does the source give for `CCCCC(=O)C1CCC(c2ccc(Cl)cc2)CC1` (stereo unspecified) here?
A: The cytotoxicity call was “inactive”.

Q: With `C[C@@H]1CN([C@H](C)CO)C(=O)Cc2cc(NC(=O)Nc3ccc(F)cc3)ccc2O[C@H]1CN(C)Cc1ccc(Oc2ccccc2)cc1` as the compound, how does the cytotoxicity call read?
A: Its cytotoxicity call is “active”.

Q: Which cytotoxicity call does the source give for `N=C(N=C(N)N)N1CCOCC1` here?
A: The cytotoxicity call was “inactive”.

Q: For `C[C@H]1CCCCO[C@@H](CN(C)Cc2ccc(C(F)(F)F)cc2)[C@@H](C)CN([C@@H](C)CO)C(=O)c2cc(NC(=O)Nc3ccc(F)cc3)ccc2O1`, which cytotoxicity call is on record?
A: The cytotoxicity call was “active”.

Q: Which cytotoxicity call does the source give for `C[C@@H]1CN([C@@H](C)CO)C(=O)c2cc(Br)cnc2O[C@H]1CN(C)C(=O)CCN1CCCCC1` here?
A: Its cytotoxicity call is “inactive”.

Q: For `COc1ccc(/C=C2/NC(=O)NC2=O)cc1`, which cytotoxicity call is on record?
A: Its cytotoxicity call is “inactive”.

Q: Which cytotoxicity call does the source give for `COc1ccc(COC[C@@]23Oc4ccccc4[C@@H](NC(=S)N2C)[C@@H]3CO[Si](C)(C)C(C)(C)C)cc1` here?
A: Its cytotoxicity call is “active”.

Q: For `C[C@@H]1CCCCO[C@@H](CN(C)Cc2ccc(C(F)(F)F)cc2)[C@H](C)CN([C@@H](C)CO)C(=O)c2cc(NC(=O)CCC(F)(F)F)ccc2O1`, which cytotoxicity call is on record?
A: The cytotoxicity call was “active”.

Q: Which cytotoxicity call does the source give for `C[C@@H]1CCCCO[C@H](CN(C)C(=O)Nc2ccc(F)cc2)[C@H](C)CN([C@@H](C)CO)C(=O)c2cc(NC(=O)c3ccccc3)ccc2O1` here?
A: The cytotoxicity call was “inactive”.

Q: How did the cytotoxicity call turn out when `Cc1noc(N)c1C(=O)O` was run?
A: Its cytotoxicity call is “inactive”.

Q: With `C[C@H](CO)N1C[C@H](C)[C@H](CN(C)C(=O)Nc2ccc(C(F)(F)F)cc2)Oc2c(NC(=O)NC3CCCCC3)cccc2C1=O` as the compound, how does the cytotoxicity call read?
A: The cytotoxicity call was “active”.

Q: Which cytotoxicity call does the source give for `C[C@@H]1CN([C@@H](C)CO)C(=O)c2cc(NC(=O)Nc3ccc(C(F)(F)F)cc3)ccc2O[C@@H](C)CCCCO[C@H]1CN(C)CC1CCCCC1` here?
A: The cytotoxicity call was “inactive”.

Q: Which cytotoxicity call does the source give for `C/C=C(/C)C(=O)O[C@@H]1[C@H](OC(C)=O)[C@]2(CO)[C@H](O)C[C@]3(C)C(=CC[C@H]4[C@@]5(C)CC[C@H](O[C@@H]6O[C@H](C(=O)O)[C@@H](O[C@@H]7O[C@H](CO)[C@@H](O)[C@H](O)[C@H]7O)[C@H](O)[C@H]6O[C@@H]6O[C@H](CO)[C@@H](O)[C@H](O)[C@H]6O)[C@](C)(CO)[C@@H]5CC[C@]43C)[C@@H]2CC1(C)C` here?
A: The cytotoxicity call was “inactive”.

Q: How did the cytotoxicity call turn out when `Cc1noc(C)c1S(=O)(=O)Nc1ccc2c(c1)CC(=O)N([C@@H](C)CO)C[C@H](C)[C@@H](CN(C)Cc1ccc(Oc3ccccc3)cc1)O2` was run?
A: Its cytotoxicity call is “inactive”.

Q: For `Cn1c(=O)c2c(ncn2CC(=O)Nc2nc3ccccc3[nH]2)n(C)c1=O`, which cytotoxicity call is on record?
A: The cytotoxicity call was “inactive”.

Q: Which cytotoxicity call does the source give for `C[C@@H]1CN([C@H](C)CO)C(=O)Cc2cc(NC(=O)Nc3ccc4c(c3)OCO4)ccc2O[C@@H]1CN(C)C(=O)Nc1ccc(C(F)(F)F)cc1` here?
A: Its cytotoxicity call is “active”.

Q: With `C[C@@H]1CCCCO[C@@H](CN(C)C(=O)Nc2ccc(C(F)(F)F)cc2)[C@@H](C)CN([C@H](C)CO)C(=O)c2cc(NC(=O)CCC(F)(F)F)ccc2O1` as the compound, how does the cytotoxicity call read?
A: The cytotoxicity call was “inactive”.

Q: Which cytotoxicity call does the source give for `CC(C)C[C@@H]1NC(=O)[C@@H]2C[C@H](C(=O)NCCCCCCN(C)C)[C@H](c3cccc(OCCO)c3)N2C1=O` here?
A: Its cytotoxicity call is “inactive”.

Q: `C[C@@H]1CN([C@@H](C)CO)C(=O)CCCn2nncc2CO[C@@H]1CN(C)C(=O)Nc1ccc2c(c1)OCCO2` was tested. Which cytotoxicity call did it give?
A: The cytotoxicity call was “inactive”.

Q: How did the cytotoxicity call turn out when `COc1ccc(S(=O)(=O)Nc2cccc3c2O[C@@H](CN(C)C(=O)NC(C)C)[C@H](C)CN([C@@H](C)CO)C3=O)cc1` was run?
A: The cytotoxicity call was “inactive”.

Q: With `C[C@@H]1CCCCO[C@@H](CN(C)S(=O)(=O)c2cccs2)[C@@H](C)CN([C@@H](C)CO)C(=O)c2cc(NC(=O)Nc3ccc(C(F)(F)F)cc3)ccc2O1` as the compound, how does the cytotoxicity call read?
A: The cytotoxicity call was “inactive”.

Q: `O=C(O)c1n[nH]c2c1C[C@H]1C[C@@H]21` was tested. Which cytotoxicity call did it give?
A: Its cytotoxicity call is “inactive”.

Q: `C[C@@H]1CN([C@@H](C)CO)C(=O)c2cc(NC(=O)CCCN(C)C)ccc2O[C@H]1CN(C)Cc1ccncc1` was tested. Which cytotoxicity call did it give?
A: The cytotoxicity call was “inactive”.

Q: `Cn1cccc1CNCCCN1CCOCC1` was tested. Which cytotoxicity call did it give?
A: The cytotoxicity call was “inactive”.

Q: How did the cytotoxicity call turn out when `COc1cccc(NC(=O)N(C)C[C@@H]2OCc3ccccc3-c3c(n(C)c4ccccc34)C(=O)N([C@@H](C)CO)C[C@@H]2C)c1` was run?
A: Its cytotoxicity call is “inactive”.
